Measured values reported in the supplement of paper PMC9492666.

What follows are molecules tested on HCC1937 (assay: relative cell viability, compound + RSL3, vs DMSO (fraction of DMSO control); higher = less growth inhibition). Conditions: 72 h.
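Also: breast cancer cell viability read out with the CCK-8 kit after co-treatment of each compound with the ferroptosis inducer RSL3.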

SMILES | relative cell viability
CCN(CC)CCN(Cc1ccc(-c2ccc(C(F)(F)F)cc2)cc1)C(=O)Cn1c(SCc2ccc(F)cc2)nc(=O)c2c1CCC2 [Darapladib] + COC(=O)c1ccc([C@H]2c3[nH]c4ccccc4c3C[C@H](C(=O)OC)N2C(=O)CCl)cc1 [RSL3] | 0.0907
CC1=C(C)C(=O)C(C(CCCCCC(=O)O)c2ccccc2)=C(C)C1=O (configuration not stated) [Seratrodast] + COC(=O)c1ccc([C@H]2c3[nH]c4ccccc4c3C[C@H](C(=O)OC)N2C(=O)CCl)cc1 [RSL3] | 0.948
CN(C)C(=O)Nc1cccc(-c2ccc(N(C)C)cc2)c1 [Atglistatin] + COC(=O)c1ccc([C@H]2c3[nH]c4ccccc4c3C[C@H](C(=O)OC)N2C(=O)CCl)cc1 [RSL3] | 0.321
COC(=O)/C=C/c1cccc(N(Cc2ccc(-c3ccc(N(C)C)cc3)cc2)C(=O)C2CCCCC2)c1 [Fexaramine] + COC(=O)c1ccc([C@H]2c3[nH]c4ccccc4c3C[C@H](C(=O)OC)N2C(=O)CCl)cc1 [RSL3] | 0.316
CCCCCCS(=O)(=O)NC(=O)c1ccc(CSCc2ccc(-c3ccccc3)cc2)cc1 + COC(=O)c1ccc([C@H]2c3[nH]c4ccccc4c3C[C@H](C(=O)OC)N2C(=O)CCl)cc1 [RSL3] | 0.403
CN1CC(O)C2=C/C(=N/NC(N)=O)C(=O)C=C21 (configuration not stated) [Carbazochrome] + COC(=O)c1ccc([C@H]2c3[nH]c4ccccc4c3C[C@H](C(=O)OC)N2C(=O)CCl)cc1 [RSL3] | 0.451
CC[C@H](C)C(=O)O[C@H]1CCC=C2C=C[C@H](C)[C@H](CC[C@@H]3C[C@@H](O)CC(=O)O3)[C@H]21 [Mevastatin] + COC(=O)c1ccc([C@H]2c3[nH]c4ccccc4c3C[C@H](C(=O)OC)N2C(=O)CCl)cc1 [RSL3] | 0.707
